3T3 cytotox – kills NIH 3T3 cells. AID 1345082. actives 4.3% (n = 94,000). NIH 3T3 viability, CellTiter-Glo ATP luminescence, 48-72 h. Potency, µM (top dose mostly 96.7 µM), most hits filed as inhibitors; note: nearly all actives have a fitted effect of over 55% in size
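NIH 3T3 cells at 400 cells/well received 23 nL of compound by pintool and were incubated 48 or 72 h at 37 °C. Viability was read as ATP-coupled CellTiter-Glo luminescence.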
GPT2 inhibitor – blocks human glutamate pyruvate transaminase 2. Q8TD30. Recombinant GPT2, coupled pyruvate oxidase/HRP Amplex Red fluorescence. actives 0.25% (n = 100,000). AID 1671188. Potency, µM (doses to about 57.7 µM), usual class: inhibitors; note: nearly all actives have a fitted effect of over 60% in size
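Fluorescence read-out: pyruvate from GPT2 turnover coupled to pyruvate oxidase, HRP and Amplex Red (0.2mM ThPP, 0.2U/mL PO and HRP, 50uM Amplex final). Substrates 250uM a-KG, 2mM L-alanine; enzyme 10ng/uL; 30 min RT.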
Luciferase inh – inhibitors of firefly (Photinus pyralis) luciferase; P08659; purified P. pyralis luciferase, luminescence, biochemical; Potency, µM (doses to about 115 µM), actives largely listed as inhibitors; actives 2.5% (n = 76,000); AID 1347043; note: nearly all actives have a fitted effect of over 65% in size
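Purified P. pyralis luciferase (10nM final) in 50mM Tris acetate pH 7.5, 10mM Mg acetate, 0.01% Tween-20, 0.05% BSA with 10uM D-luciferin and 10uM ATP. Compounds titrated qHTS. Luminescence imaged on CCD.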
NPR1 antag – human Npr1 receptor antagonism | P16066 | HEK293 hNpr1 GloSensor cGMP, ANP-stimulated luminescence | Potency, µM (top dose mostly 46.3 µM), usual class: inhibitors | actives 1.6% (n = 76,000) | AID 1347048; calls by dose curve; note: nearly all actives have a fitted effect of over 60% in size
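HEK293 cells stably expressing human Npr1 and cGMP GloSensor pGS-40F, loaded 2 h with 2% GloSensor reagent, given compound 30 min at room temperature. Luminescence read before and 20 min after 0.1 nM hNppA.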
HEK cytotox – HEK 293 cell cytotoxicity. actives 6.6% (n = 94,000). HEK 293 viability, ATP luminescence (CellTiter-Glo), 48-72 h. Potency, µM (top dose mostly 115 µM), actives largely listed as inhibitors; note: nearly all actives have a fitted effect of over 60% in size
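qHTS cytotoxicity; HEK 293, 250 cells/well; compound pinned; 48 or 72 hr, 37 degree Celsius, 5% CO2, 95% humidity; CellTiter-Glo, 10 min RT; luminescence (ATP).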
Large screens that a line does not name were inactive. The list is not random: actives were taken first. Their share in the collection is about 10%. Unless noted, calls come from the whole dose curve; as a rule, active = well fitted curve in the direction sought with a large enough effect; inconclusive = small, poorly fitted or top-dose-only effect, or another doubt; inactive = no such curve, though single readings can be large; an effect the other way counts as inactive or inconclusive.

O=C(c1nccc2ccccc12)N1CCC(N2C(=O)C(OCC3CC3)C23CCCCC3)CC1 (configuration not stated)	HEK cytotox inconclusive
Cc1nc(-c2ccccc2)n(CC(=O)Nc2ccc(Cl)cc2)c(=O)c1CCO	HEK cytotox inconclusive
CC1(COc2ccc3[nH]ccc3c2)COc2ccc(C(=O)NCc3ccco3)cc2N1 (configuration not stated)	3T3 cytotox inconclusive, HEK cytotox 100µM
CC(=O)N1CCN(C(=O)c2nc3cccnc3n(C3CC3)c2=O)CC1	none (no result: Luciferase inh, NPR1 antag)
O=C(Cn1nc2c(cc1=O)CCCCC2)NCCn1ccc2c(Cl)cccc21	3T3 cytotox inconclusive, HEK cytotox 79µM
COc1ccc(N2CCN(c3nc(C(=O)N4CCC(C)CC4)cs3)CC2)cc1	3T3 cytotox 40µM, Luciferase inh inconclusive, NPR1 antag inconclusive, HEK cytotox 40µM
COc1ccccc1CN1Cc2cc(NC(=O)c3ccc(Cl)cc3)ccc2OC(C)C1=O (configuration not stated)	3T3 cytotox inconclusive, HEK cytotox 25.1µM
O=C1Nc2ccccc2CC12CCN(Cc1ccc(F)cc1)CC2	HEK cytotox inconclusive
COc1ccc(CNC(=O)C[C@@H]2CCNC[C@@H]2Cc2cc(CN(C)Cc3ccccc3)on2)cc1	HEK cytotox 40µM
Cc1cc(C)cc(-c2ccc(CN3CCCC3C(=O)Nc3ccccc3F)cc2)c1 (configuration not stated)	HEK cytotox inconclusive (no result: Luciferase inh, NPR1 antag)
O=C(NCCc1ccc(F)cc1)c1ccc2nnc(-c3ccc(Cl)cc3)n2c1	3T3 cytotox inconclusive, HEK cytotox inconclusive (no result: Luciferase inh, NPR1 antag)
COc1ccc(CN2CC(N(C)c3ccccc3C)C2)cc1	3T3 cytotox 79µM, HEK cytotox inconclusive (no result: Luciferase inh, NPR1 antag)
c1ccc(CCCc2noc(-c3ccc(N4CCOCC4)nc3)n2)cc1	HEK cytotox inconclusive
CCN1CCN(C(=O)c2cc(-c3ccccc3F)nc3c2cnn3C)CC1	none (no result: GPT2 inhibitor, Luciferase inh, NPR1 antag)
COc1ccc(OC)c(NC(=O)C2CCN(c3cnc4nccnc4c3)CC2)c1	3T3 cytotox inconclusive, HEK cytotox 39.8µM
COCCN1CCCC[C@]2(C[C@H](C(=O)O)[C@H](c3ccco3)N2C(=O)c2ccccc2)C1=O	3T3 cytotox inconclusive (no result: GPT2 inhibitor, Luciferase inh, NPR1 antag)
Cn1nc(-c2ccncc2)cc1NC(=O)C1CC1	none (no result: Luciferase inh, NPR1 antag)
COc1ccc(Nc2nccc3c(=O)cc(N4CCOCC4)oc23)cn1	3T3 cytotox 89µM, GPT2 inhibitor inconclusive
CC(=O)c1cccc(NC(=O)Cn2c(-c3ccc(F)cc3)nc(C)c(CCO)c2=O)c1	3T3 cytotox inconclusive, GPT2 inhibitor inconclusive, HEK cytotox inconclusive
COc1ccc(-c2ccnc(N[C@H]3CO[C@H]4[C@@H]3OC[C@H]4OC(=O)Nc3cccc(C(F)(F)F)c3)n2)cc1	3T3 cytotox inconclusive, HEK cytotox inconclusive
O=C(Nc1cccc(C(F)(F)F)c1)N[C@H]1CO[C@H]2[C@@H]1OC[C@@H]2Nc1nccc(-c2ccc(-c3ccccc3)cc2)n1	3T3 cytotox 32µM, HEK cytotox 35µM
COCCCNC(=O)c1cn2cc(-c3cccc(OC)c3)sc2n1	3T3 cytotox inconclusive, HEK cytotox 79µM (no result: Luciferase inh, NPR1 antag)
Cc1ccc(C2Cn3nnc(C(=O)N4CCC(C(=O)Nc5ccc(F)c(C)c5)CC4)c3CO2)cc1 (configuration not stated)	Luciferase inh inconclusive
CN(C)C(=O)N1CCC2(CC1)CC(c1cccc(C(F)(F)F)c1)=NO2	3T3 cytotox inconclusive, HEK cytotox 45µM (no result: GPT2 inhibitor, Luciferase inh, NPR1 antag)
O=C1NC2(CCN(Cc3ccsc3)C2)COc2ccccc21 (configuration not stated)	3T3 cytotox 39.8µM, HEK cytotox inconclusive
COC(=O)c1cccc(NC(=O)c2ccc3c(c2)N(C)C2CCCCCN2C3=O)c1 (configuration not stated)	3T3 cytotox 44.7µM, Luciferase inh inconclusive, NPR1 antag inconclusive, HEK cytotox inconclusive
COCCCn1c(=O)c(C(=O)NCC(F)(F)F)nc2cccnc21	none (no result: Luciferase inh, NPR1 antag)
O=C(COc1ccccc1)Nc1ccc2c(N3CCOCC3)ncnc2c1	3T3 cytotox inconclusive, HEK cytotox inconclusive
COc1cccc(CNC(=O)C2CCN(C(=O)c3ccc(-c4ccccc4OC)cc3)CC2)c1	3T3 cytotox inconclusive, HEK cytotox inconclusive (no result: Luciferase inh, NPR1 antag)
CCOc1ccc(NC(=O)c2ccc3c(c2)N(CC)C2CCCCN2C3=O)cc1 (configuration not stated)	3T3 cytotox 22µM, HEK cytotox 32µM

Bioassay records from PubChem BioAssay.
